Compounds without any hit were thinned out: in the full panel of roughly 79,000, 15% have a hit. Values without a mark were called inactive. Active and inactive are the calls of the source. No stated cut-off is given here; in the data, active means growth inhibition above about 70%; inactive means the rest.
Experiment: NCI Yeast Anticancer Drug Screen. Data for the sgs1 mgt1 strain (AID 161);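 further: 0% = growth of cultures given vehicle only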
Details: S. cerevisiae sgs1 mgt1 strain, hits give high values
Procedure: Growth inhibition of yeast strains with defined genetic alterations is measured as a screen for potential anti-cancer activity. Selected strains with alterations in DNA damage repair or cell cycle control were exposed to compounds and growth inhibition was measured relative to vehicle treated controls. The strain used in this assay is sgs1 mgt1

[1] = at 5.0 µM (retest, dose inferred, filed as 0.5)
[2] = at 50.0 µM (retest, dose inferred, filed as 5.0)

Row | SMILES | growth inhibition [1] | growth inhibition [2] | growth inhibition (at 50.0 µM)
1 | COc1cc2c(cc1O)-c1c(cnn1-c1ccc([N+](=O)[O-])cc1)CCC2 | 4% | 38% | 85.6% (active)
2 | CC(O)c1cc(-c2ccc(Cl)cc2)nc2ccccc12 (configuration not stated) | 6% | 98% (active) | 98% (active)
3 | Fc1ccc(CN2COc3c(ccc4cccnc34)C2)cc1 | 2% | 34% | 62.4%
4 | CC[n+]1ccc(Nc2ccc(NC(=O)c3ccc(C(=O)Nc4ccc(Nc5cc[n+](CC)c(N)n5)cc4)cc3)cc2)nc1N | 26% | 99% (active) | 99% (active)
5 | O=C(C(Cl)Cl)N(O)c1ccccc1OCc1ccccc1 | 8% | 94% (active) | 90% (active)
6 | CCCn1c(=O)c2ccccc2[n+]2c(-c3ccc([N+](=O)[O-])cc3)csc12 | 1% | 67% | 92.1% (active)
7 | CN(C)c1ccc(/C=C/c2nc3ccccc3[nH]2)cc1 | -3% | 89% (active) | 37.1%
8 | C=C(CSCCCCCCCCCCCC)C(=O)O | 98% (active) | 97% (active) | 98.5% (active)
9 | Cc1ccc(COCO)c(O)c1 | 2% | -4% | -10.8%
10 | O=[N+]([O-])/C(Cl)=C/C(=C1/Nc2ccccc2O1)[N+](=O)[O-] | -14% | 48% | 72.5% (active)
11 | O=C1C(c2ccccc2)=[N+]([O-])c2cc([N+](=O)[O-])c(/C(Cl)=C/c3ccccc3)cc21 | 6% | 16% | 71.5% (active)
12 | O=c1oc(-c2ccccc2)nc2ccccc12 | 0% | 9% | 58.9%
13 | CCCCCCCCCCCCCCC[C@@H](O)C[N+](C)(C)CCO | 50% | 98% (active) | 90% (active)
14 | Nc1cc(Cl)ccc1S | 83% (active) | 47% | 99.5% (active)

From PubChem BioAssay (NCI)
